Our source for the rescue of ATP level values is PubChem BioAssay AID602340 (Broad Institute, 2012).

The structures appear in SMILES notation. Out of some 330,000 compounds screened, about 2,600 (0.79%) were called active. This is one part of a sample in which actives are shown more often than they occur. A number with no mark means an inactive call.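 How the source made its calls: active means mean ATP rescue above about 67%, or every replicate alone reaching that limit (limit read from the data, passing the limit was not always enough); inconclusive means no clear call, values can overlap the other calls; inactive means mean under the limit and some replicate under it.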

The assay is described as follows: suppressors of statin myotoxicity in C2C12 myotubes, primary screen, cell-based, single point, plate reader (AID 602340).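 Further: myotubes were challenged with 10 µM simvastatin during compound exposure.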 To be noted: C2C12 myotubes + simvastatin, ATP luminescence, 48 h; at 7.49 µM; stronger effect = higher value; scaled: DMSO 0, geranylgeraniol control 100.
Regarding `C[C@@H]1CCCCO[C@H](CN(C)C(=O)Nc2cccc3ccccc23)[C@H](C)CN([C@H](C)CO)C(=O)c2cc(NS(=O)(=O)c3cccs3)ccc2O1`, the rescue of ATP level is 28.4%.
Next, `CCS(=O)(=O)N1[C@H](CO)[C@@H](c2ccc(C#CC(C)C)cc2)[C@@H]1C#N`: -1.94%.
Turning to `CN(C)CCCNC(=O)C[C@H]1C=C[C@@H](NC(=O)Cc2cccnc2)[C@H](CO)O1`, the rescue of ATP level was -16.4%.
The same measure for `C[C@@H]1CN([C@@H](C)CO)C(=O)c2cccc(NC(=O)Nc3ccc(F)cc3)c2O[C@H]1CN(C)C(=O)Nc1ccc(F)cc1`: 18.2%; for `CC(C)(C)OC(=O)N[C@H](C(=O)OC(C)(C)C)c1ccc(Br)cc1`: -4.69%.
The same measure for `O=C(O)CC(c1ccccc1)n1cnnn1` (stereo not drawn): 86% (active).
The same measure for `CCCOc1ccc(Cn2c(O)cc(=O)[nH]c2=O)cc1`: 2.27%; for `CN(CC(=O)NC1CCCCC1)S(=O)(=O)c1cccc2cccnc12`: -5.41%.
In the case of `COc1ccc(CN2C3CCCC2CC(NC(=O)c2cccc(F)c2)C3)cc1` (stereo not drawn), the rescue of ATP level was 9.21%.
Regarding `Cc1noc(C)c1NC(=O)Nc1ccc2c(c1)CC(=O)N([C@@H](C)CO)C[C@H](C)[C@@H](CN(C)C(=O)Nc1ccc3c(c1)OCO3)O2`, the rescue of ATP level was -8.55%.
As to `O=C(c1ccc2c(c1)C(=O)N(c1ccc(Cl)cc1)C2=O)N1CCN(c2ccccn2)CC1`, the rescue of ATP level was 135% (active).
The same measure for `CCOC(=O)CSc1nc2ccc(C)cc2[nH]1`: 11.3%.
Next, `CCC(=O)N(C)C[C@H]1[C@H](c2ccc(C3=CCCCC3)cc2)[C@@H](CO)N1C(C)=O`: 16.5%; `NC(=O)Nc1ccc(C(=O)OCC(=O)NC2CCCc3ccccc32)cc1` (stereo not drawn): -1.62%; `Cc1ccc(-c2csc(-c3c[nH]c4ccccc34)n2)cc1`: 102% (active).
Next, `CN(C)Cc1cn(CC[C@H]2CC[C@H](NS(=O)(=O)c3ccccc3)[C@@H](CO)O2)nn1`: -2.83%; `C[C@@H]1CCCCO[C@@H](CN(C)S(C)(=O)=O)[C@@H](C)CN([C@@H](C)CO)C(=O)c2cc(NS(=O)(=O)c3ccc(Cl)cc3)ccc2O1`: 7.9%.
Regarding `CCCNC(=O)C[C@H]1CC[C@@H]2[C@H](COC[C@H](O)CN2CC2CCCCC2)O1`, the rescue of ATP level is -0.493%.
`O=C(C1CCCN(S(=O)(=O)c2ccccc2)C1)N1CCN(c2ccc(F)cc2)CC1` (stereo not drawn): the rescue of ATP level is -8.18%.
The same measure for `CCOC(=O)C1CCN(C(=O)COc2cccc3ccccc23)CC1`: -0.757%.
The same measure for `O=C(CCC1CCCN(C(=O)c2ccc(F)c(F)c2)C1)N1CCN(c2ccccn2)CC1` (stereo not drawn): -0.349%; for `CCN(CC)Cc1csc2ccc(Br)cc12`: 100% (active); for `O=C(O)CC(Cn1cnnn1)c1ccccc1` (stereo not drawn): 7.4%.
Next, `C[C@@H]1CCCCO[C@H](CN(C)S(C)(=O)=O)[C@@H](C)CN([C@H](C)CO)C(=O)c2cc(NS(=O)(=O)c3ccc(Cl)cc3)ccc2O1`: -21.9%; `COc1ccccc1-c1cn(CC[C@@H]2CC[C@@H](NC(=O)c3ccccc3F)[C@H](CO)O2)nn1`: 6.43%; `COc1cc(=O)[nH]c(=O)n1C(=O)Cc1ccccc1`: 89.8% (active).
For the molecule `COc1cc(/C=N\NC(=O)CNC(=O)c2cccc([N+](=O)[O-])c2)ccc1O`, the rescue of ATP level is 110% (active).
On to `COc1ccc2nc(N3CCN(C(=O)c4ccc([N+](=O)[O-])o4)CC3)sc2c1`, for which the rescue of ATP level was 73.2% (active).
Next, `C[C@@H]1CN([C@@H](C)CO)C(=O)Cc2cc(NC(=O)CCN3CCOCC3)ccc2O[C@H]1CN(C)S(=O)(=O)c1ccccc1`: -6.12%; `CCOc1ccc(C(=O)Nc2ccc(S(=O)(=O)Nc3cc(C)on3)cc2)cc1`: 10.8%.
Next, `C[C@H]1CN([C@@H](C)CO)C(=O)c2cc(C#CC3CCCC3)cnc2O[C@H]1CN(C)C(=O)c1ccncc1`: -53.3%; `COc1ccc(NC(=O)CNC(=O)Cc2ccccc2)cc1OC`: -3.67%; `Cc1ccc(S(=O)(=O)Nc2ccc3c(c2)CC(=O)N([C@H](C)CO)C[C@@H](C)[C@H](CN(C)Cc2ccc(C(F)(F)F)cc2)O3)cc1`: 110% (active).
Next, `Cc1cccc(C=CC(=O)c2ccc(Cl)cc2)c1`: 3.66%; `O=C(C[C@@H]1C[C@@H]2c3cc(NC(=O)Nc4ccccc4F)ccc3O[C@@H]2[C@@H](CO)O1)NCCc1ccccc1`: -4.6%; `COc1ccc(/C(C)=N/NC(=O)c2ccc3nc[nH]c3c2)cc1`: -52.1%.
For the molecule `CC(C)(C)c1cc(C(=O)NCc2cccnc2)ccn1`, the rescue of ATP level was -8.85%.
Next, `O=C(N[C@H]1C=C[C@@H](CC(=O)N2CCCCC2)O[C@@H]1CO)c1ccc2c(c1)OCO2`: -0.462%.
Next, `C[C@@H](NC(=O)[C@H]1[C@H](CO)[C@H]2Cn3c(cccc3=O)[C@@H]1N2Cc1cccnc1)c1ccccc1`: -8.14%; `COc1ccc(-n2nnnc2CNC(=O)c2ccc3ccccc3c2)cc1`: -15.7%; `O=C(N/N=C/c1cccc(Br)c1)c1ccc(N2CCCC2=O)cc1`: -20%.
Next, `COc1cc(NC(=O)COC(=O)c2cc(S(=O)(=O)N3CCOCC3)ccc2F)cc(OC)c1`: 117% (active); `C[C@@H]1CN([C@@H](C)CO)C(=O)c2cccc(NS(=O)(=O)c3cn(C)cn3)c2O[C@@H]1CN(C)Cc1ccc(Cl)c(Cl)c1`: -13.1%; `COc1ccc(O)c(/C=N/N=C/c2cccc([N+](=O)[O-])c2)c1`: 9.95%.
As for `COc1ccc(NC(=O)Nc2cccc3c2O[C@H](CN(C)C(=O)Nc2cccc4ccccc24)[C@H](C)CN([C@H](C)CO)C3=O)cc1`, the rescue of ATP level is 60%.
Take `C[C@H]1CN([C@@H](C)CO)C(=O)c2cccc(NC(=O)Nc3ccc(C(F)(F)F)cc3)c2O[C@@H]1CN(C)Cc1ccccc1`: the rescue of ATP level is -12.1%.
As to `O=C(N[C@H]1CC[C@H](CCNS(=O)(=O)c2ccc(F)cc2)O[C@H]1CO)C1CCCC1`, the rescue of ATP level is 6.44%.
Next, `COc1ccc2[nH]c(=O)c(CNc3ccc(C)c(C)c3)cc2c1`: 100% (active).
Take `COc1ccc(C(O)c2nc(-c3ccc4c(c3)OCO4)cs2)cc1` (stereo not drawn): the rescue of ATP level is 87.4% (active).
The same measure for `CCS(=O)(=O)Nc1ccc2c(c1)C(=O)N(C)[C@H]1CC[C@H](CC(=O)NCc3ccccc3F)O[C@H]1CO2`: -3.79%; for `C[C@@H]1CCCCO[C@@H](CN(C)Cc2ccc3c(c2)OCO3)[C@H](C)CN([C@@H](C)CO)C(=O)c2cc(NS(C)(=O)=O)ccc2O1`: -0.957%.
The same measure for `CCC1(CC)NC(=O)N(CC(=O)OCC(=O)Nc2ccc(C(F)(F)F)cc2)C1=O`: 115% (active); for `CCOC(=O)c1c(-c2ccc(C)cc2C)csc1NC(=O)CSc1nnnn1C`: 8.4%; for `CCCN1[C@H](C(=O)N[C@H](C)c2ccccc2)[C@@H](CO)[C@@H]2Cn3c(ccc(-c4cccc(F)c4)c3=O)[C@@H]21`: 25.4%.
Next, `O=C(Nc1cccc(Cl)c1)N[C@H]1CC[C@H](CCNC(=O)C2CCOCC2)O[C@H]1CO`: -25.3%; `CCCNC(=O)[C@@H]1[C@@H](CO)[C@@H]2Cn3c(ccc(-c4ccccc4F)c3=O)[C@H]1N2CC1CC1`: -5.23%.
`CC(C)NC(=O)Nc1ccc2c(c1)C(=O)N([C@@H](C)CO)C[C@@H](C)[C@H](CN(C)Cc1ccc(C(=O)O)cc1)O2`: the rescue of ATP level is 6.31%.
The same measure for `COc1cccc(C(=O)Nc2ccc3c(c2)C(=O)N(C)[C@@H]2CC[C@H](CC(=O)NCC4CC4)O[C@@H]2CO3)c1`: 4.48%; for `Cc1noc(C)c1NC(=O)N(C)C[C@H]1Oc2ccc(NC(=O)Cn3cnnn3)cc2CC(=O)N([C@H](C)CO)C[C@@H]1C`: 3.98%.
Next, `CC(=O)c1ccc(NC(=O)c2cc(-c3cccs3)on2)cc1`: -12.8%; `COc1cc(C2C(C(=O)c3sc(C)nc3C)=C(O)C(=O)N2CCN(C)C)cc(OC)c1OC` (stereo not drawn): 116% (active); `C[C@H](CO)N1C[C@H](C)[C@H](CN(C)C(=O)c2ccccn2)Oc2ncc(-c3ccccc3F)cc2C1=O`: 16.4%.
Next, `C[C@H](CO)N1C[C@H](C)[C@@H](CN(C)Cc2cccc(F)c2)Oc2cc(C#CC3CC3)ccc2S1(=O)=O`: -17.1%.
As to `CCCNC(=O)N1C[C@H](C)[C@@H](OC)CN(C)C(=O)c2ccc(NS(C)(=O)=O)cc2OC[C@@H]1C`, the rescue of ATP level is -0.593%.
Take `O=C(c1cc(-c2ccc(F)cc2)on1)N1CCN(c2ccc(F)cc2)CC1`: the rescue of ATP level was -7.85%.
Take `O=C(NCc1ccco1)C1CCCN(S(=O)(=O)c2cnc[nH]2)C1` (stereo not drawn): the rescue of ATP level is -4.96%.
For `CCS(=O)(=O)Nc1ccc2c(c1)C(=O)N(C)[C@@H]1CC[C@@H](CC(=O)N3CCCCC3)O[C@H]1CO2`, the rescue of ATP level was -21.4%.
`CN(C)C(=O)C[C@@H]1CC[C@H](NC(=O)NC2CCCCC2)[C@@H](CO)O1`: the rescue of ATP level was -1.33%.
With `CCC(=O)Nc1ccc2c(c1)OC[C@H](C)N(CC1CCCCC1)C[C@@H](C)[C@H](OC)CN(C)C2=O`, the rescue of ATP level is 13.2%.
Next, `COc1ccccc1-c1ccc2c(c1)O[C@@H](CN(C)CC1CCOCC1)[C@H](C)CN([C@@H](C)CO)S2(=O)=O`: -91.2%; `CCC(=O)Nc1ccc(C(=O)Nc2cc(C)on2)cc1`: 84.9% (active).
The same measure for `COc1ccc(NC(=O)c2cc(-c3cc(OC)c(OC)c(OC)c3)nc3ccccc23)c(OC)c1`: -9.57%; for `COCCn1c(CN(Cc2ccccc2)Cc2ccccc2)nc2c1c(=O)n(C)c(=O)n2C`: 30.5%; for `COc1ccccc1NC(=O)N1C[C@H](O)COC[C@H]2O[C@H](CC(=O)NCCc3ccccc3)CC[C@@H]21`: -6.91%.
The same measure for `O=C(Nc1nnc(Cc2ccc(Cl)cc2)s1)c1cccnc1`: 0.36%; for `C[C@@H]1CN([C@H](C)CO)C(=O)c2cccc(NC(=O)Nc3cccc4ccccc34)c2O[C@@H]1CN(C)C(=O)Nc1ccc(F)cc1`: 98.6% (active).
Regarding `CC(=NNC(=O)c1ccc2nc[nH]c2c1)c1ccc(Br)cc1`, the rescue of ATP level was -6.54%.
With `CNC[C@H]1Oc2cc(C#CCOC)ccc2S(=O)(=O)N([C@@H](C)CO)C[C@H]1C`, the rescue of ATP level is -7.75%.
